Assay results reported in PubChem BioAssay AID1117319 (Southern Research Institute, 2015).
“And” between values parts separate entries of the source, which are not always exact repeats. Identical values can stand only once. About 1,500 (0.58%) of roughly 260,000 compounds were called active. Inconclusive results (about 5%) are left out.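 The calls were made as follows: active = inhibition above a set limit at one or more doses, reproduced on every date tested; inconclusive = results disagree between test dates, or hit never tested in dose response; inactive = the rest.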 The list is a sample of the results. Measured potencies and affinities stand elsewhere.

biological target: Virion infectivity factor (Human immunodeficiency virus type 1 group M subtype B (isolate BH10)) + Virion infectivity factor (Human immunodeficiency virus type 1 group M subtype B (isolate BRU/LAI)) + Virion infectivity factor (Human immunodeficiency virus type 1 group M subtype B (isolate PCV12)) + Virion infectivity factor (Human immunodeficiency virus type 1 group M subtype B (isolate HXB2)) + DNA dC->dU-editing enzyme APOBEC-3G (Homo sapiens) (UniProt P69720+P69721+P69722+P69723+Q9HC16); assay: inhibitors of Vif binding to APOBEC3G peptide, primary screen, biochemical, TR-FRET, GST-Vif 1-94, biotin-A3G peptide, dose response retest (AID 1117319); details: active compounds read high;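 also: Vif residues 1-94 fused to GST binding biotinylated APOBEC3G peptide 110-148; 0% = full assay without inhibitor and 100% = GST in place of GST-Vif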

inhibition, inactive:
COC(=O)CCC(=O)OC1(C)C(=O)C=C2C=C(C3CC3)N(CCCOC(C)C)C=C2C1=O (stereo unspecified) 20.5%
COC(=O)CCC(=O)OC1(C)C(=O)C=C2C=C(C3CC3)N(Cc3ccc(OC)cc3)C=C2C1=O (stereo unspecified) 31.5%
CC(C)OCCCN1C=C2C(=O)C(C)(OC(=O)CCc3ccccc3)C(=O)C=C2C=C1c1ccc(C#N)cc1 (stereo unspecified) 12.3%
COc1ccc(N2C=C3C(=O)C(C)(OC(=O)CCc4ccccc4)C(=O)C=C3C=C2c2ccc(C#N)cc2)cc1 (stereo unspecified) 11.3%
O=[N+]([O-])c1ccc2nc(SCc3ccccc3Cl)sc2c1 2.57%
CC(C)n1c(SCC(=O)N2c3ccccc3Sc3ccccc32)nc2c1c(=O)n(C)c(=O)n2C 1.71%
Cc1ccc2cccc(SCC(=O)NCc3ccco3)c2n1 5.4%
Cc1ccc(S(=O)(=O)N(C)c2ccc(C(=O)NCC(c3ccco3)N3CCCC3)cc2)cc1 (stereo unspecified) -9.74%
CC(C)(C)c1ccc(/C=C/C(=O)N2CCc3ccccc3C2)cc1 7.01%
Cc1ccc(/C=C/C(=O)N2CCc3ccccc3C2)cc1 0%
CC12CCC(=O)C=C1CCC1C2C(O)CC2(C)C1CCC2(O)C(=O)COC(=O)COCC(=O)O (stereo unspecified) 0.66%
COc1ccccc1NC(=O)c1ccc(NC(=O)c2cc3c(s2)CCC3)cc1 -2.47%
CNC(=O)COC(=O)c1cc2c(s1)CCCC2 0.25%
Cc1c(/C=N/O)c2ccccn2c1C(=O)c1ccc(F)cc1 -0.95%
CC(C)C1CC(C(F)(F)F)n2nc(C(=O)O)cc2N1 (stereo unspecified) 7.12%
Cc1cc(C)nc(SCc2nnc(SCC(=O)Nc3nc(-c4ccccc4)cs3)n2C)n1 -21.4%
Cc1ccc(N2CCN(c3ccc(C)cc3)C2c2cccnc2)cc1 -3.62%
Cc1ccc(N2CCN(c3ccc(C)cc3)C2c2ccncc2)cc1 13.1%
N#CCCN(C(=O)COC(=O)c1cc(S(=O)(=O)N2CCOCC2)ccc1Cl)c1ccc(F)cc1 -1.91%
CC(=O)Nc1ccc2nc(NC(=O)CS(=O)(=O)c3ccccc3)sc2c1 5.59%
Cc1[nH]c(=O)[nH]c(=O)c1S(=O)(=O)Nc1cccc(C(F)(F)F)c1 -6.82%
Cc1ccc(NS(=O)(=O)c2c(C)[nH]c(=O)[nH]c2=O)cc1C 0.84%
Cc1ccc(C)c2[nH]c(=O)c(CCNC(=O)c3cc4ccccc4o3)cc12 24.9%
O=C(Cc1ccccc1)NC1CCN(C(=O)c2ccc([N+](=O)[O-])cc2)CC1 -1.3%
CCOc1ccccc1CN1CCN(Cc2csc(C(C)=O)c2)CC1CCO (stereo unspecified) 3.88%
Nc1nonc1C(=O)N/N=C/c1ccc(-c2cccc([N+](=O)[O-])c2)o1 -3.49%
Cc1cc([N+](=O)[O-])c(C)cc1-c1ccc(/C=N/NC(=O)Cn2nnnc2N)o1 9.49%
C=CCN1C(=O)C(CC(=O)Nc2ccc(C)cc2)SC1=Nc1c(C)n(C)n(-c2ccccc2)c1=O (stereo unspecified) 4.69%
O=C(Cc1c(F)cccc1Cl)NCc1cccnc1 -4.5%
CC(=O)Nc1ccc(OCC(O)CN2CCN(c3ccc(Cl)cc3)CC2)cc1 (stereo unspecified) 22.8%
CC1(C)NC(=O)N(CCSc2ccc(Cl)cc2)C1=O -1.11%
Cc1ccc(SCCCCN2C(=O)NC(C)(C)C2=O)cc1 -3.51%
CCc1cccc(CC)c1NC(=O)C(NS(=O)(=O)c1cccs1)c1ccccc1 (stereo unspecified) 9.9%
CCOC(=O)C1=C(COC(=O)c2ccc(Cl)nc2)NC(=O)NC1C (stereo unspecified) 5.43%
CC1NC(=O)NC1CCCCC(=O)O (stereo unspecified) 3.51%
O=C(O)CCCCCCCCCCC1CCC(O)C1O (stereo unspecified) -4.99%
CC(=O)N(c1ccccc1C)c1ccccc1C -4.05%
CSCCC(NC(=O)c1ccccc1)C(=O)NCCCSc1ccccc1 (stereo unspecified) -3.49%
O=C(CCC1CCCC1)NNC(=O)c1ccccc1O -4.22%
COc1ccc(CCNC(=O)COc2ccc(S(=O)(=O)N3CCCC3)cc2)cc1 -4.34%
CC(C)NS(=O)(=O)c1ccc(OCC(=O)NCCC2=CCCCC2)cc1 2.83%
Cc1nnc(SCC(=O)N2CCN(S(=O)(=O)c3ccccc3)CC2)s1 -8.25%
CCc1ccc(/C=N/n2c(C3CCCCC3)n[nH]c2=S)cc1 -5.47%
CC(C)(CO)NCc1cc(Br)ccc1OCc1ccccc1 -4.77%
CCC1=NN2C(=N)/C(=C\c3ccc(OCCOc4ccc(NC(C)=O)cc4)c(OC)c3)C(=O)N=C2S1 -0.34%
COc1ccc(C(=O)c2ccc(OC)cc2O)c(O)c1 4.6%
COc1ccc(OC)c(N)c1 14.5%
CCOC(=O)Cc1ncccc1C(=O)Nc1ccc(Oc2ccccc2)cc1 -1.5%
COc1ccc(C(=O)NCc2nnc(SCC(=O)Nc3nc4ccc(C)cc4s3)o2)cc1OC 9%
COc1ccc(C(=O)NCc2nnc(SCC(=O)Nc3nc4ccccc4s3)o2)cc1OC 0.33%
Cc1ccc(CSc2nc3ccncc3n2CC(=O)Nc2cc(C)cc(C)c2)cc1 -48.6%
Cc1sc2ncnc(SCC(=O)NC(=O)NCc3ccco3)c2c1C -3.92%
Cc1sc2ncnc(NCc3ccco3)c2c1C 23.1%
COc1ccc2c(c1)CC(C1(O)C(=O)N(C)c3ccccc31)C2=O (stereo unspecified) -5.17%
CC(=O)c1ccc(NC(=O)Nc2ccc3c(c2)nc(C)n3C)cc1 11.4%
Cc1ccc(NC(=O)Nc2ccc3c(c2)nc(C)n3C)cc1 66.9%
COc1ccc(NC(=O)CN(C)C(=O)CSc2nc3ccccc3s2)cc1 -0.85%
Cc1ccc(-n2nc3c(c2NC(=O)c2ccc(Br)o2)CSC3)c(C)c1 17%
Cc1ccccc1-n1nc2c(c1NC(=O)c1ccc(Br)o1)CSC2 17.6%
COc1ccc(NC(=O)COC(=O)c2ccc(S(=O)(=O)N3CC(C)CC(C)C3)cc2)cc1OC (stereo unspecified) 0.85%
CC(=O)Nc1ccc(S(=O)(=O)Nc2nc3ccccc3nc2Nc2ccc(S(N)(=O)=O)cc2)cc1 23.8%
CC(=O)Nc1ccc(S(=O)(=O)Nc2nc3ccccc3nc2Nc2cccc(O)c2)cc1 6.78%
CC(=O)Nc1ccc(Nc2nc3ccccc3nc2NS(=O)(=O)c2ccccc2)cc1 17.2%
CC(=O)Nc1ccc(S(=O)(=O)Nc2nc3ccccc3nc2Nc2ccc(O)cc2)cc1 -3.02%
Cc1ccc(NC(=O)CS(=O)(=O)c2c[nH]c3ccccc23)c(C)c1 -0.62%
COCCNC(=S)N/N=C(\C)CCc1ccc2c(c1)OCO2 3.32%
COc1ccc(/C=C/C(=O)NNC(=O)c2cc(C)oc2C)cc1 1.71%
Cc1cc(NC(=O)/C=C/c2ccco2)ccc1NC(=O)c1ccccc1 11.7%
Cc1cc(C(=O)NNC(=O)/C=C/c2ccccc2Cl)c(C)o1 -12.6%
COc1cccc(NC(=S)NC(=O)/C=C/c2ccco2)c1 28.1%
CC(=O)c1ccc(NC(=S)NC(=O)/C=C/c2ccco2)cc1 9.46%
O=C(/C=C/c1ccco1)Nc1ccccc1C(=O)Nc1cccc(C(=O)O)c1 30.8%
Cc1ccc(O)c(NC(=S)NC(=O)/C=C/c2ccco2)c1 -4.52%
O=C(/C=C/c1ccco1)NC(=S)Nc1ccccc1 10.3%
COc1cc(OC)cc(C(=O)NCC(=O)OCc2nc3ccccc3s2)c1 5.21%
COC(=O)C(NC(=O)c1ccccc1)(Nc1cc(C)cc(C)n1)C(F)(F)F (stereo unspecified) -5.13%
COc1ccc(CN2C(=O)C(CC(=O)NCCCCc3ccccc3)CC(C(=O)N(C(C)C)C(C)C)=C2C)cc1 (stereo unspecified) 6.93%
CN(Cc1ccccc1)C(=O)CCC(=O)N(C)Cc1ccccc1 0.41%
C=CCNc1nc2c(c(=O)[nH]c(=O)n2C)n1Cc1cccc(C)c1 -3.73%
CCN(CC)CCOC(=O)c1ccc(NC(=O)COc2cc(=O)n(CC)c3ccccc23)cc1 3.06% and 4.99%
COCCCN1C(=O)c2ccc(C(=O)NCc3ccco3)cc2C1=O 1.46%
O=C(/C=C/c1ccco1)NC(=S)Nc1cc(C(F)(F)F)ccc1N1CCOCC1 31.6%
CC(C)C(=O)N1CCN(c2ccccc2NC(=S)NC(=O)/C=C/c2ccco2)CC1 4.53%
Cc1ccc(Sc2ccc(/C=C3/C(=O)NN(c4ccccc4)C3=O)o2)cc1 22.1%
CS(=O)(=O)N(CCC#N)Cc1ccco1 0.4%
CS(=O)(=O)N(CCC#N)Cc1ccc(C=O)o1 -8.77%
CS(=O)(=O)N(CCC#N)Cc1ccc(/C=C2\C(=O)Nc3ccccc32)o1 -11%
COc1cc2c(cc1OC)CN(C(=O)c1cc3ccccc3oc1=O)CC2 1.51%
Cc1ccc(S(=O)(=O)N2CCC[C@H]2C(=O)OCCN2C(=O)c3ccccc3C2=O)cc1 -7.91%
COC(=O)CN(C(=S)Nc1ccccc1)C1CC(=O)N(c2ccc(OC)cc2)C1=O (stereo unspecified) -1.92%
Cc1cccc(NC(=O)C2CC(=O)NC(Nc3nc4ccccc4s3)=N2)c1 (stereo unspecified) 11.6%
